From PubChem BioAssay
Cycloheximide cs = Cycloheximide Counterscreen for Small Molecule Inhibitors of Shiga Toxin; cell reporter, cycloheximide protein synthesis inhibition counterscreen; max response, %; 300,000 tested, 12% active; AID 2314, 2010; in the data active = max response mostly above about 13%, no sharp cut-off; inactive = mostly below about 14%; also: read at 38.3 µM for the half of the compounds with a filed dose; 0% is about no effect
Shiga inhibitor = A qHTS for Small Molecule Inhibitors of Shiga Toxin; Vero cells, Shiga toxin protein synthesis inhibition reporter; inhibition, % at 38.7 µM; 290,000 tested, 9.2% active; in the data active = inhibition mostly above about 28%, no sharp cut-off; inactive = mostly below about 43%; also: 0% is about no effect
NS1 function inh = qHTS Assay for Inhibitors of Influenza NS1 Protein Function. 270,000 tested, 0.4% active. Potency, µM (highest dose often 46.1 µM), for the others: at the highest dose activity, positive = more growth. AID 2326, 2010; also: potency is read from the fitted curve at half-maximal effect; actives are rising curves; nearly all actives have a fitted effect of over 50% in size
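Read-out: OD600 growth recovery of NS1-expressing budding yeast. Cells grown overnight at 30C in -URA glucose medium, washed, resuspended and diluted 1:100 in 2% galactose assay medium, pH 6.0. Same strain lacking NS1 served as positive control.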
SARS PLP yeast = qHTS of Yeast-based Assay for SARS-CoV PLP; S. cerevisiae expressing SARS-CoV PLpro, growth rescue; Potency, µM (titrated, usually from 32.9 µM), for inactives: at the top dose activity, positive = growth rescue, most hits filed as activators; 330,000 tested, 0.19% active; AID 485353, 2010; also: potency is read from the fitted curve at half-maximal effect; 0% is about no effect; nearly all actives have a fitted effect of over 55% in size
Starred values were filed as active, the others as inactive; ? = inconclusive; . = not tested or not shown. The list is not random: actives were taken first. Their share in the collection is about 12%. Unless noted, calls follow the shape of the full dose curve.

SMILES	Cycloheximide cs	Shiga inhibitor	NS1 function inh	SARS PLP yeast
Clc1ccc(-c2nc(-c3ccccn3)no2)cc1Cl	66*	77*	-4%	2%
O=C(Cc1c(F)cccc1Cl)Nc1ccncc1	-2	-5	-39%	-7%
Cc1ncn(-c2ccccc2)c1-c1ccccc1	.	.	.	-1%
COc1ccc(S(=O)(=O)N2CCCC2)cc1Br	-2	-3	-3%	?
Cc1occc1C(=O)Nc1ccc2c(c1)CCC2	48*	103*	-93%	-25%
Oc1ccccc1CNc1cnc2ccccc2c1	31*	32*	-25%	-4%
CC(=O)Nc1ccccc1OCC(=O)N(Cc1ccccc1)C(C)C	-1	-9	8%	19%
C/C(=N/Nc1cc(-c2ccccc2)nc(-c2ccccc2)n1)c1ccc(O)cc1	23*	31	-37%	-61%
Cc1ccc(S(=O)(=O)N2CCOCC2)cc1C(=O)Nc1nc2ccccc2[nH]1	18*	13	-2%	8%
CCOc1ccccc1OCCCOc1ccc(C)cc1Br	41*	70*	-3%	-33%
O=C(O)c1ccc(N/C(=N\S(=O)(=O)c2ccc(Cl)cc2)c2ccccc2)cc1	-2	11	0%	0%
CC1CCCC(C)N1C(=O)CSc1nnc(-c2cccs2)o1 (stereo not given)	35*	51*	-9%	-4%
CNC(=S)NNC(=O)c1c(C)nc2cc(C)ccn12	0	-9	5%	1%
O=C(c1cc(COc2ccc(F)cc2Cl)on1)N1CCC(OCc2cccnc2)CC1	-1	19	-32%	-1%
NC(=O)c1cc(C(=O)c2ccc(Cl)cc2Cl)c[nH]1	7	-2	6%	-2%
O=C(CSc1ccccc1)NC1CCCCCCC1	40*	62*	-14%	-2%
CC(=O)CC1OC(=O)C(Br)=C1NCc1ccccc1 (stereo not given)	22*	29	-1%	-10%
COc1ccc(-n2c(C)cc(/C=C3\SC(=O)NC3=O)c2C)cc1	42*	58*	-3%	-1%
CC(C)(C)OC(=O)COc1ccc(/C=N/NC(=O)CN2CCCCC2)cc1	45*	88*	0%	2%
Cc1ccc(C(=O)/C=C\Nc2ccc(C)c(C)c2)cc1	100*	109*	9%	-1%
COc1ccccc1C(=O)C1Nc2ccccc2-c2nnc(SC)nc2O1 (stereo not given)	1	13	8%	17%
O=C(O)c1ccccc1O[C@@H]1O[C@H](C(=O)O)[C@@H](O)[C@H](O)[C@H]1O	14	-6	.	.
CC(C)(C)NC(=O)CCSc1nnc(-c2ccco2)o1	27*	37	.	0%
COc1ccc(CCN=C(N)Nc2nc(C)cc(C)n2)cc1	-3	7	.	-2%
Cc1nc(C(=O)NNC(=O)c2ccc(Cl)cc2)c(C(F)(F)F)o1	-2	8	-6%	-3%
SMILES	Cycloheximide cs	Shiga inhibitor	NS1 function inh	SARS PLP yeast
O=C(Nc1nc(-c2cccs2)cs1)c1cc2ccccc2oc1=O	1	8	9%	2%
Cc1ccccc1-c1cc(=O)c2ccccc2o1	.	.	.	-8%
Cc1ccc(CN2C(=O)S/C(=C\c3ccccc3OCC(=O)O)C2=O)cc1	-1	11	4%	20%
O=C(Cn1cnc2ccccc2c1=O)Nc1ccc(N2CCOCC2)cc1	9	-3	.	1%
O=C(C#Cc1ccccc1)NCc1ccccc1F	21*	67*	-18%	-4%
C=CCn1c(COc2cccc(C)c2)nnc1SCn1nnc2ccccc2c1=O	14*	29	-5%	8%
Cc1ccc(Nc2c(-c3ccc(C)o3)nc3ncccn23)cc1	21*	54*	-5%	-1%
NC(=O)c1c(NC(=O)c2cc3ccccc3o2)sc2c1CCC2	36*	72*	-50%	0%
C(=N\Nc1nc(-c2ccccc2)cs1)/c1cccs1	68*	105*	?	?
Cc1c(C)c(C)c2[nH]c(-c3ccc4c(c3)OCO4)nc2c1C	27*	68*	-32%	-6%
COc1ccc2oc(C(=O)Nc3nc(C)cs3)c(C)c2c1	.	.	.	-4%
O=S(=O)(c1ccccc1Oc1ccc(Cl)cc1Cl)N1CCCCC1	-3	13	6%	0%
O=C(NNc1nc2ccccc2s1)c1ccccc1F	29*	59*	-14%	6%
O=C1C(C=Nc2ccccc2)=C(O)c2ccccc21	29*	173*	-50%	-6%
CCC(CC)C(=O)Nc1nnc(CCc2ccccc2)s1	9	-1	-17%	-3%
O=C(Nc1cccnc1)c1ccc(Cl)c(S(=O)(=O)N2CCCCC2)c1	10	2	-8%	-4%
CN(c1ccc(C(=O)NCCSC(C)(C)C)cc1)S(=O)(=O)c1ccccc1	11*	28	5%	0%
CCSCc1nnc(SCC(=O)Nc2cc(F)ccc2C)n1C	-2	-9	3%	0%
COc1cccc(NC(=O)C(C)(C)C)c1	.	.	.	2%
COc1ccc2c(c1)CC/C(=C\Nc1ccc3c(c1)OCO3)C2=O	77*	38	-70%	-27%
COc1nc2ccccc2nc1CCC(=O)O	10	-2	4%	0%
COC(=O)c1ccc(CSc2nnc(NC(C)C)s2)o1	0	14	.	6%
Cc1ccc2nc(SCC(=O)Nc3cc(C)on3)nc(=O)n2c1	.	.	.	1%
CCC(CC)C(=O)Nc1nnc(S(=O)(=O)Nc2ccccc2C)s1	2	-7	0%	0%
COc1cc(C(=O)NNC(=O)C2CSC3(C)CCC(=O)N23)cc(OC)c1OC (stereo not given)	.	.	.	3%
SMILES	Cycloheximide cs	Shiga inhibitor	NS1 function inh	SARS PLP yeast
CO/N=C/c1ccc(N2CCN(C(=O)c3ccc(Cl)cc3Cl)CC2)c([N+](=O)[O-])c1	-2	-20	-3%	-13%
O=C(C#Cc1ccccc1)Nc1cccc(F)c1	60*	128*	-69%	-16%
Cn1c(-c2ccc(Br)o2)nc2ccccc21	29*	56	-80%	-6%
N/C(=N\NC(=O)c1ccccc1Cl)c1cc2ccccc2oc1=O	32	49	.	0%
Cc1ccc(-n2ncc3c(NCCCOC(C)C)ncnc32)c(C)c1	-3	75	-11%	1%
O=C(N/N=C/c1ccncc1)c1nc2ccccc2c(=O)[nH]1	17*	32	0%	1%
NC(=O)c1ccc(NC(=O)COC(=O)C2CCN(S(=O)(=O)c3cccs3)CC2)cc1	.	.	.	0%
Cc1cccc(NC(=S)NNC(=O)c2csc(C(C)C)c2)c1	42*	42*	-10%	25%
CCOc1ccc(N/C(C)=C\C(=O)c2ccc3c(c2)OCCO3)cc1	50*	86*	2%	0%
CCCC1=NN(c2ccc([N+](=O)[O-])cc2)C(=O)/C1=C\N(C)C	11*	24	1%	22%
CCC(C)(C(=O)NC1CCCCC1)N(Cc1cccs1)C(=O)c1ccc(=O)[nH]c1 (stereo not given)	-2	-10	-2%	1%
